# Source: PubChem (National Center for Advancing Translational Sciences (NCATS))
# Only some compounds are listed: those with a hit (about 1.8% of all), similar ones and a draw of the others.
# TRPML1 agonist: activates the human TRPML1 channel; AID 624414; TRPML1-expressing cells, Ca2+ dye fluorescence, FDSS; 410,000 tested, 0.12% active; Q9GZU1; activation, % (concentration not given with the values); in the data active = activation above about 50%; inconclusive = mostly about 30% to 49%; note: 0% is about no effect
#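 Calcium fluorescence on an FDSS kinetic reader gave the read-out. Tet-induced TRPML1-DL cells were plated overnight, dye-loaded (Ca8 with quencher, 45-90 min, room temperature, dark), then read 110 s after compound addition, and again 110 s after 4uM final 54-4 (EC80).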
# GLP-1R inv ag: GLP-1 receptor (human) inverse agonism; Potency, µM (highest dose often 38.3 µM), for inactives: top-dose activity change, negative = inhibition, hits mostly inhibitors; P43220; 410,000 tested, 1.6% active; HEK293 GLP-1R CRE-luciferase, luminescence, 24 h; GLP-1R form is constitutively active; note: potency is the fitted concentration of half-maximal effect; % is set by controls: 0 for no effect and ±100 for the full control effect; nearly all actives have a fitted effect of over 55% in size
# Target sequence (P43220 whole entry, looked up): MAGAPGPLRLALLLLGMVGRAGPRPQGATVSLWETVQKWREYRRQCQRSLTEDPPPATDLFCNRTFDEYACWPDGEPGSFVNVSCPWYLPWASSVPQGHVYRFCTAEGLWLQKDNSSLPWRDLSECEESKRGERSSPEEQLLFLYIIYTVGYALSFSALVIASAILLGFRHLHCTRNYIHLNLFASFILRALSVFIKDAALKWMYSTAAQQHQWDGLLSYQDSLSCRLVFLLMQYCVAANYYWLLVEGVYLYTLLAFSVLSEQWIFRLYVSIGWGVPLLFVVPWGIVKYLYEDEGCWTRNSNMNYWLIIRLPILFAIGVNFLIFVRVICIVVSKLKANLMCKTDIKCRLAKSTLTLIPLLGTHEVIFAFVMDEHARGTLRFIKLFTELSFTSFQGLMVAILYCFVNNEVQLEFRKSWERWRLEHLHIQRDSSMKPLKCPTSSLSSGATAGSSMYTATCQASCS
#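 Assay principle: reduced luminescence from a cAMP-responsive reporter in HEK293 cells co-expressing a constitutively active GLP-1R. Conditions: 24 hr compound incubation, 37 deg C, 5% CO2.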
# HEK293 tox: cytotoxic in the GLP-1 receptor inverse agonist counter-screen; HEK293 cAMP-luciferase reporter cells, luminescence, 24 h; Potency, µM (titrated, usually from 38.3 µM), without a hit: at the top dose activity change, negative = inhibition, actives largely listed as inhibitors; 410,000 tested, 0.13% active;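 note: loss of luciferase light is scored as toxicity; potency is the fitted concentration of half-maximal effect; % is set by controls: 0 for no effect and ±100 for the full control effect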
#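 Quantitative HTS format, 1536 wells, 200 cells/uL seeded. Compounds: 23 nL, 24 h, 37 °C. Detection: luciferase reagent, luminescence at 12 min RT; decreased signal taken as cytotoxic.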
# TRPML1 blocker: blocks the human TRPML1 channel | 390,000 tested, 0.02% active | activity change, negative = inhibition, % (no concentration beside the values) | TRPML1-inducible cells, Ca2+ dye fluorescence, FDSS; hits give low values; inhibition of EC80 agonist-evoked calcium signal | AID 624415 | Q9GZU1; in the data active = activity change below about -50%; inconclusive = between about -30% and that limit;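 note: stimulus is agonist 54-4 at its EC80 concentration; % is set by controls: 0 for no effect and ±100 for the full control effect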
#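 Tet-induced TRPML1-DL cells loaded with Ca8 no-wash calcium dye were read kinetically on FDSS. Compound addition was followed by EC80 agonist 54-4 (4 uM final); inhibition was read over 110 s.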
# GLP1R ag: GLP-1 receptor (human) agonism. 380,000 tested, 0.007% active. P43220. AID 624172. HEK293 GLP-1R CRE-luciferase, luminescence, 4-6 h; cells express a hypersensitive GLP-1R form. Potency, µM (top dose mostly 45.6 µM), for the others: top-dose activation, hits mostly activators; note: potency is the fitted concentration of half-maximal effect; % of control where 0% means no effect
# Starred values were filed as active, the others as inactive; ? = inconclusive; . = no result given. Unless noted, calls come from the whole dose curve; as a rule, active = well fitted curve in the direction sought with a large enough effect; inconclusive = small, poorly fitted or top-dose-only effect, or another doubt; inactive = no such curve, though single readings can be large; an effect the other way counts as inactive or inconclusive.
SMILES,TRPML1 agonist,GLP-1R inv ag,HEK293 tox,TRPML1 blocker,GLP1R ag
O=S(=O)(Nc1cccc2cccnc12)c1ccc(S(=O)(=O)N2CCCC2)cc1,66*,-25%,-5%,-3,4%
COc1ccc(S(=O)(=O)N2CCc3ccccc32)cc1C(=O)Nc1cccnc1,0,65%,-7%,-4,10µM*
Cc1ccc2[nH]cc(C(O)c3c[nH]c4ccc(C)cc34)c2c1,0,.,.,.,.
COc1ccc2[nH]c3c(c2c1)CNCC3,0,-14%,5%,-2,2%
Cc1nn(CC(=O)Nc2ccc(C(C)C)cc2)c(=O)c2c(C)n(-c3ccc(Cl)cc3)nc12,0,11%,1%,-5,.
CCNC(=O)c1cccc(NC(=O)c2cc(C3CC3)nc3c2cnn3C(C)C)c1,2,10µM*,-18%,0,12%
O=C(CN1C(=O)CSc2ccc(S(=O)(=O)N3CCCCC3)cc21)NCc1ccccc1Cl,-1,2.5µM*,-18%,16,-4%
Oc1ccc(Cc2ccccc2)c2cccnc12,2,6.3µM*,5%,1,26%
COc1cc(NC(=O)C2CCCCC2)c(OC)cc1NC(=O)CN1CCCCC1,-1,2.5µM*,?,-15,16%
O=C(COc1ccc(/C=N/NC(=O)c2cc3ccccc3o2)cc1Cl)Nc1ccccc1,-1,4.5µM*,?,-5,-1%
CCN1CCN(c2cc(C)c3cc(NC(=S)N4CCN(c5ccccc5)CC4)ccc3n2)CC1,-1,1.3µM*,20%,27,8%
O=C(NCC(c1cccs1)S(=O)(=O)c1cccs1)c1c(F)cccc1F (configuration not stated),-1,1%,-7%,-14,.
Cc1ccc(N/N=C(\C#N)C(N)=S)cc1C,2,0.28µM*,?,-7,7%
COc1ccc(C2=Nn3c(nnc3-c3ccccc3OC)SC2)cc1OCC1CC1,.,.,.,.,4µM*
CC(Oc1cccc(Cl)c1)C(=O)Nc1nc(-c2ccccn2)cs1 (configuration not stated),0,5µM*,?,4,1%
O=C1[C@H](Cc2ccccc2)NC/C=C\C[C@@H](c2ccc(Cl)cc2)N1Cc1ccccc1,0,.,.,.,.
CN(CC(=O)Nc1ccc(Cl)cc1)CC(=O)Nc1ccc(C(N)=O)cc1,0,7%,0%,7,2%
CCN(CC)c1ccc2cc(-c3nc4ccccc4[nH]3)c(=O)oc2c1,97*,-47%,320%,?,0%
Cc1ccc(S(=O)(=O)N2CCN(c3nc(-c4ncccn4)nc4ccccc34)CC2)cc1,-1,.,.,.,.
CCCNc1nc(N)nc(-c2cc(Cl)ccc2OC)n1,0,11%,-8%,5,6%
CC(OC(=O)C1CCN(c2ccc(C(F)(F)F)cn2)CC1)C(=O)c1ccccc1 (configuration not stated),2,?,4%,1,6%
CCOc1cc(CNCCCN2CCOCC2)cc(Br)c1OCc1ccccc1Cl,1,4.5µM*,?,-2,5%
CC(C)c1ccc(NC(=O)c2cccn2-c2nnc(N3CCCCC3)s2)cc1,2,?,8%,-20,.
CCCn1c(C2CCCN2c2nc(-c3cccc(Br)c3)cs2)nc2ccccc21 (configuration not stated),0,?,4.5µM*,9,6%
CC1CCN(Cc2c(C(=O)N/N=C/c3cc(Br)ccc3O)nnn2-c2nonc2N)CC1,0,4µM*,124%,4,-1%
O=C1[C@H]2[C@@H](c3ccc(C(F)(F)F)cc3)N[C@]3(CCCN(Cc4ccc(C(F)(F)F)cc4)C3=O)[C@H]2C(=O)N1Cc1ccccc1,1,4.5µM*,3%,1,-4%
CCOC(=O)Cc1ccc(NC(=O)c2ccc(C(C)(C)C)cc2)cc1,-1,5µM*,-20%,8,-11%
Cc1cc(C)n(-c2ccc(C(=O)Nc3ccc(S(=O)(=O)NCc4ccco4)cc3)cc2)n1,3,11µM*,-25%,3,-16%
